Common to all, as to assay: NCI-60 one-dose screen, 48 h (100 = growth as untreated, 0 = no growth, -100 = all killed)
The test system of assay [1] is SR leukemia. The settings on record: 10 µM unless noted.
For assay [2], the system named is RPMI-8226 leukemia. The settings on record: 10 µM unless noted.
Assay [3] deals with OVCAR-8 ovarian. Conditions: 10 µM unless noted.
For assay [4], the system named is OVCAR-5 ovarian. Conditions: 10 µM unless noted.
In assay [5] the test system is OVCAR-4 ovarian. The settings on record: 10 µM unless noted.
For assay [6], the system named is SK-OV-3 ovarian. The settings on record: 10 µM unless noted.
The test system of assay [7] is IGROV1 ovarian. The settings on record: 10 µM unless noted.
Assay [8] relates to OVCAR-3 ovarian. The settings on record: 10 µM unless noted.
Assay [9] relates to NCI/ADR-RES ovarian. The settings on record: 10 µM unless noted.
In assay [10] the test system is HS 578T breast. Conditions: 10 µM.

The panel holds about 83,000 compounds, 20% with a hit somewhere; the sample as a whole holds those more often.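 A percent growth of 40 corresponds to 60% growth inhibition; 0 means no net growth; -100 means all cells died. Active threshold: below 10.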 A number with no mark means an inactive call. Calls of active or inactive are those of the source.

On to `Cn1cc(-c2ccc(F)c(C(F)(F)F)c2)nc1C1CCN(c2ncnc3[nH]ncc23)CC1`, for which the growth in assay [1] was 55.4%; in assay [2] it was 82.3%; in assay [3], 47.8%; in [4] it was 85.8%; in [5] it was 80.4%; in assay [6] it was 55.5%. For the same compound, the growth in assay [7] is 55.2%; in assay [8] it was 89.6%; in [9], 61.2%.

For the compound `C[C@@]1(C(=O)Nc2ccc(F)nc2)CCCN1c1nc(Nc2cc(C3CC3)[nH]n2)c2cccn2n1`, the growth is -0.827% (active) in assay [1]; 62.1% in [2]; 38.6% in assay [3]; 14.7% in assay [4]; 0.224% (active) in assay [5]; 18.7% in assay [6]. Further, the growth in assay [7] is 1.38% (active); in [8], 57.4%; in [9], 32%.

Consider `CNS(=O)(=O)Nc1nccc(Cc2c(C)c3ccc(Oc4ncccn4)cc3oc2=O)c1F`, for which the growth was 58.3% in assay [1]; 55.3% in assay [2]; 63.2% in [3]; 20.4% in assay [4]; 55% in assay [5]; 53.3% in assay [6]. Moreover, the growth in [7] is 28.7%; in [8] it was 76.2%; in assay [9] it was 70.6%.

Turning to `COC(=O)[C@H](Cc1ccc(O)cc1)NC(=O)[C@@H](OC)[C@@H]1Cc2cc3cc(OC4CC(OC5CC(O)C(O)C(C)O5)C(O)C(C)O4)c(C)c(O)c3c(O)c2C(=O)[C@H]1OC1CC(OC2CC(OC3CC(C)(O)C(O)C(C)O3)C(O)C(C)O2)C(O)C(C)O1` (stereo not given in full), the growth in assay [1] was 9.7% (active); in assay [2], -5.59% (active); in assay [3], 9.74% (active); in [4], 10.6%; in assay [5], 7.27% (active); in assay [6], 20.7%. Further, the growth in [7] is 31.2%; in assay [8], 5.52% (active); in assay [10] it was -9.2% (active); in assay [9], 85.6%.

Regarding `CC1(/C=N/NC(N)=S)NC(=O)NC1=O` (stereo not given), the growth in [1] is 94.8%; in [2], 104%; in [3], 97.7%; in assay [4], 102%; in assay [5], 109%; in [6] it was 86.9%. Besides, the growth in assay [7] is 111%; in assay [8] it was 109%; in [10], 97%; in assay [9], 111%.

Take `COC(=O)c1ccc2c(C(=Nc3ccc(N(C)C(=O)CN4CCN(C)CC4)cc3)c3ccccc3)c(O)[nH]c2c1`: the growth in [1] was 6.5% (active); in assay [2], 62.4%; in assay [3], 53.2%; in [4] it was 64.5%; in assay [5], 68.5%; in [6], 53.2%. Also, the results for the growth in assay [7], in assay [8] and in assay [9] were 33.6%, 91.3% and 82.2%, respectively.

Regarding `COc1cc(N2CCC(N3CCN(C)CC3)CC2)ccc1Nc1ncnc(Nc2ccccc2S(=O)(=O)C(C)C)n1`, the growth in assay [1] is 12.7%; in [2], 101%; in assay [3], 99.3%; in assay [4], 98.3%; in assay [5], 113%; in [6] it was 87.4%. The values for the growth in assay [7], in assay [8] and in [9] were 103%, 105% and 109%, respectively.

As to `C[C@H]1Oc2cc(cnc2N)-c2c(nn(C)c2C#N)CN(C)C(=O)c2ccc(F)cc21`, the growth in assay [1] was 6.17% (active); in [2], 92.6%; in assay [3] it was 83.2%; in assay [4] it was 58.3%; in assay [5] it was 81.1%; in assay [6], 55.1%. Also, the growth in assay [7] is 80.2%; in assay [8], 108%; in assay [9], 80.4%.

On to `COc1cc2c(Oc3ccc4[nH]c(C)cc4c3F)ncnc2cc1OCCCN1CCCC1`, for which the growth in assay [1] is 84.3%; in [2], 110%; in [3] it was 97.1%; in assay [4] it was 78.4%; in [5], 74%; in assay [6], 82.1%. The results for the growth in assay [7], in assay [8] and in [9] were 46.6%, 87.4% and 88.5%, respectively.

Consider `CC(=O)c1c(C)c2cnc(Nc3ccc(N4CCNCC4)cn3)nc2n(C2CCCC2)c1=O`, for which the growth in assay [1] was -18.7% (active); in assay [2], 28.2%; in [3] it was 52.3%; in [4] it was 37.8%; in [5], 62%; in [6], 36.5%. Moreover, the growth in assay [7] was 27.2%; in assay [8] it was 74.6%; in assay [9], 72.4%.

On to `Cn1cc(-c2[nH]c3cc(NC(=O)[C@H](N)C4CCCCC4)cc4c3c2C=NNC4=O)cn1`, for which the growth is -15.7% (active) in assay [1]; -18.1% (active) in assay [2]; -29.5% (active) in assay [3]; 13% in assay [4]; 20.9% in assay [5]; 6.78% (active) in assay [6]. Also, the growth in assay [7] is -27.4% (active); in assay [8] it was -13% (active); in assay [9], 49.7%.

Take `COc1cc2c(Oc3ccc(NC(=O)C4(C(=O)Nc5ccc(F)cc5)CC4)cc3F)ccnc2cc1OCCCN1CCOCC1`: the growth in [1] is -16.7% (active); in [2] it was 10.3%; in [3], 26.8%; in [4], 11.7%; in assay [5] it was 32.1%; in assay [6], -13.8% (active). The growth in [7] is -34.7% (active); in assay [8] it was 46.5%; in assay [9], 9.62% (active).

On to `CNC(=O)c1cc(Oc2cccc3nc(Nc4ccc(Oc5ccccc5)cc4)ccc23)ccn1`, for which the growth is 30.2% in [1]; 47.9% in [2]; 75.8% in assay [3]; 83.4% in assay [4]; 52.1% in assay [5]; 87.1% in assay [6]. Besides, the growth was 92.4% in [7], 72.7% in assay [8], 81.9% in assay [10] and 72.6% in [9].

The record behind these values is PubChem BioAssay (NCI).
